Assay outcomes (PubChem)
CRFR2-BP ag: agonists of CRF-BP/CRF-R2 complex, primary screen, cell-based, HEK293, calcium dye fluorescence, uHTS; 350,000 tested, 0.46% active; activation, % at 13.2 µM; calcium dye fluorescence (FLIPR); percent of saturating CRF peptide response; AID 588473, 2011;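 active = activation of at least 50%, plus an integration ratio under a set limit after plate pattern correction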;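 note: plate controls were neutral control wells without compound for no effect and CRF at EC100 for full effect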
cardiac RTF act: cardiac RTF calcium sensitivity activators, primary screen, biochemical, IANBD-TnC fluorescence, EC20 calcium; 340,000 tested, 0.24% active; activation, % at 7.2 µM; AID 493008, 2010; Troponin I, cardiac muscle (Homo sapiens) + Troponin T, cardiac muscle (Homo sapiens) + …; IANBD-labeled TnC RTF fluorescence at EC20 calcium; 0% EC20 calcium, 100% full calcium;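 active = activation above the mean over all tested compounds plus 3 SD, cut at about 30% in these data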;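 note: rise in fluorescence read as greater calcium sensitivity of cardiac thin filaments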
Cardiac RTF inh: cardiac RTF calcium sensitivity inhibitors, primary screen, biochemical, IANBD-TnC fluorescence, EC70 calcium; inhibition, % at 7.15 µM; IANBD-labeled cardiac RTF, Ca2+ fluorescence; Troponin I, cardiac muscle (Homo sapiens) + Troponin T, cardiac muscle (Homo sapiens) + …; 340,000 tested, 0.12% active;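 active = inhibition above the mean inhibition of all tested compounds plus 3 SD, cut at about 17% in these data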;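 note: assay run at fixed EC70 calcium of 1.6 mM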
IDE cell activ: human IDE activators in live cells, primary screen, fluorescence polarization, HEK cells, FAbeta-B substrate. Insulin-degrading enzyme (Homo sapiens), P14735. FAbeta-B cleavage; 0% vehicle, 100% cell-free pure enzyme wells. activation, % at 5.96 µM. 340,000 tested, 0.073% active. AID 493087, 2011;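 active = activation above the mean of all tested compounds plus 3 SD, set per screening campaign, cut at about 17% in these data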
Target sequence (P14735 whole entry, looked up): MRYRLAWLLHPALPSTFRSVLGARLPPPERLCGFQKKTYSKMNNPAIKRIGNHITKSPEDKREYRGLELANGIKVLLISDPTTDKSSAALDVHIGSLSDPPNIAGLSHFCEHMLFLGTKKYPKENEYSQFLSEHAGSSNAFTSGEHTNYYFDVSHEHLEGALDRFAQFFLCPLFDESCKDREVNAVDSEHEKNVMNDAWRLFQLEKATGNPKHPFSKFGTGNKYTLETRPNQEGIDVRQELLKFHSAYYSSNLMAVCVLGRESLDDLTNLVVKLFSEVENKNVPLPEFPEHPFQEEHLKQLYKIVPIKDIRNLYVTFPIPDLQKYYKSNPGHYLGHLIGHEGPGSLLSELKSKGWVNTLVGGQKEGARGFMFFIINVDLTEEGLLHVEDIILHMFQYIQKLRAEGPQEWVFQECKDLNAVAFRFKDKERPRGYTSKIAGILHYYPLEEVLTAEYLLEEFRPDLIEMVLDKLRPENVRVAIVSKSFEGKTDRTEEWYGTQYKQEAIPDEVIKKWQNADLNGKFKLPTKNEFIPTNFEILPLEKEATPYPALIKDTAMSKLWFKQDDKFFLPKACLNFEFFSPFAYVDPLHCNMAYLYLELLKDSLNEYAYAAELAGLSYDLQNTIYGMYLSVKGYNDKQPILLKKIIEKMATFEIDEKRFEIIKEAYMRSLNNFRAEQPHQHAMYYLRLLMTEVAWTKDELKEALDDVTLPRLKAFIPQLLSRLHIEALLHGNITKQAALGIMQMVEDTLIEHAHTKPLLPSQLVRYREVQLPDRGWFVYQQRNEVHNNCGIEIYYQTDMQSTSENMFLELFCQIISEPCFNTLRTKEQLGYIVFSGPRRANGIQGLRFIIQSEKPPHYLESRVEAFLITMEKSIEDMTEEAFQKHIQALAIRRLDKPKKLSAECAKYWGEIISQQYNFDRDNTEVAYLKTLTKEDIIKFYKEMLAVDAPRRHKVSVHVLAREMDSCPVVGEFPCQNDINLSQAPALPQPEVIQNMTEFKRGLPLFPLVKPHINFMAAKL
IDE cell inh: human IDE inhibitors in live cells, primary screen, fluorescence polarization, HEK cells, FAbetaB substrate; Insulin-degrading enzyme (Homo sapiens), P14735; inhibition, % at 5.59 µM; AID 434962, 2010; FAbetaB cleavage; 320,000 tested, 0.41% active;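 active = percent inhibition above the average of all tested compounds plus 3 SD, set per screening campaign, cut at about 16% in these data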;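 note: IDE supplied by intact live HEK cells; FP after avidin binding of uncleaved biotin substrate so inhibition keeps polarization high; 0% = DMSO wells and 100% = 60 µM reference IDE inhibitor Ii1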
TPT1 inh: Candida albicans TPT1 enzyme inhibitors, primary screen, biochemical, fluorescence polarization; recombinant caTPT1, FP RNA substrate dephosphorylation; inhibition, % at 5 µM; 300,000 tested, 0.81% active;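 active = inhibition above the mean of all tested compounds plus 3 SD, set per screening campaign, cut at about 24% in these data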;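 note: plate controls were DMSO alone for no effect and ferristatin control at 100 nM for full effect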
caTPT1 confirm: Candida albicans TPT1 inhibitors, confirmation, biochemical, fluorescence polarization, triplicate. AID 2149, 2009. inhibition, % at 5 µM. shares compounds with TPT1 inh. 2,400 tested, 74% active. recombinant caTPT1, RNase T1 coupled;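 active = inhibition above the primary screen limit, the mean inhibition of all tested compounds plus 3 SD, cut at about 25% in these data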
RNase T1 inh: RNase T1 inhibitors, counter-screen for TPT1 inhibitor project, biochemical, fluorescence polarization. shares compounds with TPT1 inh. 2,400 tested, 83% active. inhibition, % at 5 µM. RNase T1 cleavage, 1536-well;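 active = inhibition above the solvent-only control well mean plus 3 SD, limit set per screening run, cut at about 23% in these data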;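 note: plate controls were DMSO wells with enzyme for no effect and wells without RNase T1 for full effect; inhibitors block cleavage so intact labeled substrate keeps polarization high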
An asterisk follows results filed as active. Sampled rows, rich in hits. Any-hit rate of the full collection: about 1.5%.

For Cc1nc(S/C(=C/c2ccc(-c3cc(Cl)ccc3C)o2)C(=O)O)n[nH]1 the results were CRFR2-BP ag 0, cardiac RTF act -1, Cardiac RTF inh -13, IDE cell activ -3, IDE cell inh 0 and TPT1 inh 13.
CN(C(=O)C(=O)c1cn(CC(=O)N2CCCC2)c2ccccc12)C1CCCCC1 was read as CRFR2-BP ag -1, cardiac RTF act -2, Cardiac RTF inh -3, IDE cell activ 1, IDE cell inh 0 and TPT1 inh 0.
Screening CNc1ccc(Br)cc(C(=O)/C=C/c2ccc(OC)cc2OC)c1=O returned CRFR2-BP ag 0, cardiac RTF act -6, Cardiac RTF inh -18, IDE cell activ 1, IDE cell inh 5, TPT1 inh 54*, caTPT1 confirm 76* and RNase T1 inh 84*.
For CN(C)/C=C/C(=O)/C=C/c1cn(-c2ncc(C(F)(F)F)cc2Cl)c2ccccc12 the results were CRFR2-BP ag 3, cardiac RTF act -7, Cardiac RTF inh 1, IDE cell activ 4, IDE cell inh 4, TPT1 inh 32*, caTPT1 confirm 17 and RNase T1 inh 20.
For O=C(COc1ccc(Cl)cc1Cl)N/N=C/C1CC=CCC1 (stereo not given) the results were CRFR2-BP ag 0, cardiac RTF act -4, Cardiac RTF inh -9, IDE cell activ -3, IDE cell inh -1 and TPT1 inh -2.
O=C1C(=O)N(Cc2cccnc2)C(c2cccc([N+](=O)[O-])c2)/C1=C(/O)c1ccc2c(c1)OCO2 (stereo not given) was read as CRFR2-BP ag 1, cardiac RTF act 1, Cardiac RTF inh 1, IDE cell activ -2, IDE cell inh -1 and TPT1 inh -1.
For Cc1ccc(Nc2nc(-c3ccccc3)c(CC(=O)O)s2)cc1 the results were CRFR2-BP ag -1, cardiac RTF act 9, Cardiac RTF inh -23, IDE cell activ 3, IDE cell inh 4, TPT1 inh 57*, caTPT1 confirm 22 and RNase T1 inh 31*.
For CN1CCN(S(=O)(=O)c2cccc(C(=O)Nc3sc4c(c3-c3nc5ccccc5[nH]3)CCCC4)c2)CC1 the results were CRFR2-BP ag 2, cardiac RTF act 5, Cardiac RTF inh 0, IDE cell activ -5, IDE cell inh 3, TPT1 inh 33*, caTPT1 confirm 35* and RNase T1 inh 48*.
For Cc1cccc(NC(=O)c2nc[nH]c2C(=O)N[C@H](C)CO)c1 the results were CRFR2-BP ag -1.
For COc1cc(N2CCCC2)c(OC)cc1/C=C(/C#N)c1cccc(F)c1 the results were CRFR2-BP ag 47, cardiac RTF act 16, Cardiac RTF inh -38, IDE cell activ -16, IDE cell inh 17*, TPT1 inh 143*, caTPT1 confirm 145* and RNase T1 inh 140*.
`CCOC(=O)CSc1ccc2ccccc2n1` gave CRFR2-BP ag -3, cardiac RTF act 6, Cardiac RTF inh -13, IDE cell activ 1, IDE cell inh -5 and TPT1 inh 2.
`CSc1nsc(/C=C/Nc2ccc(Cl)cc2)c1C#N` gave CRFR2-BP ag 7, cardiac RTF act 0, Cardiac RTF inh -7, IDE cell activ -6, IDE cell inh 3, TPT1 inh 32*, caTPT1 confirm 70* and RNase T1 inh 82*.
